The entries come from a sample that favours hits as a whole.
BL2 CD40 inh = CD40 pathway inhibition in BL2 cells; BL2 NF-kB luciferase reporter, CD40L-induced, 4 h; inhibition, % at 10 µM; hit rate 0.94% among 83,000; AID 1053188;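 active = mean inhibition of at least 50% with a set share of replicates also reaching that level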;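 also: 0% = neutral control wells and 100% = IKK inhibitor VII at 50 µM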
* marks the source's active call; other numbers are inactive results; ! = not confirmed by another sample; [ ] = another dose, or the depositor's remark.

SMILES | BL2 CD40 inh
C[C@H](CO)N1C[C@H](C)[C@H](CN(C)Cc2ccccc2)OCc2ccccc2-c2ccccc2C1=O | 11
O=C(c1cccnc1)N1C[C@@H]2[C@H](c3ccccc31)[C@@H](CO)N2C(=O)Nc1ccccc1 | 5
CN1C(=O)c2cc(NC(=O)c3cccc(F)c3)ccc2OC[C@@H]2O[C@@H](CC(=O)NCC3CC3)CC[C@@H]21 | -1
C[C@H](CO)N1C[C@H](C)[C@H](CN(C)Cc2ccc(Cl)c(Cl)c2)OCc2ccccc2-c2ccccc2C1=O | 15[25 µM]
O=C(NC1=NCCS1)c1cc2ccccc2o1 | 63*
C[C@@H]1CN([C@@H](C)CO)C(=O)c2cccc(NC(=O)C3CCCCC3)c2O[C@H]1CN(C)S(C)(=O)=O | -12[25 µM]
O=C(O)CCC/C=C/CC1COC(C(F)(F)F)OC1c1ccccc1O (stereo unspecified) | -5[25 µM]
Cc1ccccc1S(=O)(=O)N1[C@@H]2CNC[C@H]1C2c1ccc(/C=C/c2ccccc2)cc1 (stereo partly specified) | 51*!
C[C@@H](NC(=O)N(C)C[C@@H]1OCc2ccccc2-c2ccccc2C(=O)N([C@@H](C)CO)C[C@@H]1C)c1ccccc1 | -12[25 µM]
COc1cc(/C=N/n2cnnc2)ccc1OC(=O)c1cccnc1 | 19
C[C@H]1CN([C@@H](C)CO)C(=O)c2c(c3ccccc3n2C)-c2ccccc2CO[C@@H]1CN(C)C(=O)c1cc(Cl)cc(Cl)c1 | 40[25 µM]
CC(C)NC(=O)N1[C@H](C#N)[C@@H](c2ccc(C#CC3CCCCC3)cc2)[C@H]1CO | 2
O=C(NC1CCCC1)[C@@H]1[C@@H](CO)[C@@H]2Cn3c(cccc3=O)[C@@H]2N1CCc1ccccc1 | -1[25 µM]
Cc1ccc(C(OCC(O)CNCc2ccc(F)cc2)c2ccccc2)cc1 (stereo unspecified) | 50*
Cn1ncc2c(N3CCOCC3)ncnc21 | 7
O=C(Nc1ccccn1)c1ccc2c(c1)OCCO2 | -2
C[C@H](CO)N1C[C@H](C)[C@@H](CN(C)C(=O)Nc2cccc(C(F)(F)F)c2)OCc2ccccc2-c2c(n(C)c3ccccc23)C1=O | 46[25 µM]
O=C(Nc1ccc2c(c1)OCCO2)c1cc2ccccc2o1 | 33
O=C(Nc1nc2c(s1)CCCC2)c1cccnc1 | -67
CN1C(=O)c2cc(NC(=O)Nc3ccccc3Cl)ccc2OC[C@H]2O[C@H](CC(=O)O)CC[C@@H]21 | -11[25 µM]
CC(C)NC(=O)N[C@H]1CC[C@@H](CC(=O)NCCCN(C)C)O[C@H]1CO | -4[25 µM]
CC(C)C#Cc1ccc([C@H]2[C@H](C#N)N(C(=O)c3ccccn3)[C@H]2CO)cc1 | 15[25 µM]
CCCNC(=O)N1[C@H](C#N)[C@@H](c2ccc(-c3ccccc3F)cc2)[C@@H]1CO | 2[25 µM]
N#Cc1cccc(-c2ccc(C3[C@@H]4CN(C(=O)C5CC5)C[C@H]3N4)cc2)c1 (stereo partly specified) | 76*!
CN(C)CC(=O)N1CC2(C1)[C@@H](c1ccccc1)[C@@H](CO)N2S(=O)(=O)c1ccccc1 | 3
SMILES | BL2 CD40 inh
CC(=O)Nc1nc2nc(-c3ccccc3)cc(-c3ccccc3)n2n1 | 30*
N#C[C@@H]1[C@H](c2ccc(C#Cc3ccc(F)cc3)cc2)[C@@H](CO)N1C(=O)C1CCC1 | 90*[25 µM]
COc1cccc(/C=N/NC(=O)N/N=C/c2cccc(OC)c2O)c1O | -59
COc1cccc2c1C(=O)c1c(O)c3c(c(O)c1C2=O)C[C@@](O)(C(C)=O)C[C@@H]3OC1CC(N)C(O)C(C)O1 (stereo partly specified) | 87*[25 µM]
CO[C@@H]1CN(C)C(=O)c2ccc(NC(=O)C3CCCC3)cc2OC[C@@H](C)NC[C@H]1C | -1
O=C(CCN1CCC(c2ccccc2)C1)c1cccs1 (stereo unspecified) | 35
COc1ccc(C(=O)Nc2ccc(N3CCOCC3)cc2)cc1S(=O)(=O)N1CCOCC1 | 17*
C[C@H]1CN([C@@H](C)CO)C(=O)c2ccccc2-c2ccccc2CO[C@H]1CN(C)C(=O)Nc1cccc(F)c1 | -8
COc1ccc2c3c([nH]c2c1)[C@H](CO)N(C(=O)Nc1ccc(F)cc1)CC31CN(Cc2cc(F)ccc2F)C1 | 56*[25 µM]
CCCNC(=O)N1[C@H](C#N)[C@H](c2ccc(-c3cccc(OC)c3)cc2)[C@H]1CO | 30[25 µM]
C[C@@H]1CN([C@@H](C)CO)C(=O)c2c(c3ccccc3n2C)-c2ccccc2CO[C@@H]1CN(C)C(=O)Nc1ccccc1C(F)(F)F | 55*[25 µM]
O=C(NC1CCCC1)c1nc2c(nnn2Cc2cccc(Cl)c2)c(=O)[nH]1 | 22
C[C@@H]1CN([C@@H](C)CO)C(=O)c2cc(NC(=O)Nc3ccc(C(F)(F)F)cc3)ccc2O[C@@H](C)CCCCO[C@@H]1CN(C)CC1CCCCC1 | 12[25 µM]
O=C(Nc1ccccc1Cl)N1[C@@H]2CNC[C@H]1C2c1ccc(/C=C/c2ccccc2)cc1 (stereo partly specified) | 58*!
C[C@@H]1CN([C@@H](C)CO)C(=O)c2cc(NC(=O)Cc3cn(C)c4ccccc34)ccc2O[C@@H]1CN(C)Cc1ccc2c(c1)OCO2 | 5[25 µM]
C/C=C/c1ccc(C2[C@H]3CNC[C@@H]2N3C(=O)Nc2ccccc2Cl)cc1 (stereo partly specified) | -3[25 µM]
Cc1ccc(OC(=O)N(C)C[C@@H]2OCc3ccccc3-c3ccccc3C(=O)N([C@@H](C)CO)C[C@H]2C)cc1 | -3[25 µM]
N#C[C@@H]1[C@H](c2ccc(C#Cc3ccccc3F)cc2)[C@@H](CO)N1C(=O)C1CCC1 | 81*
C/C=C/c1ccc2c(c1)[C@@H]1[C@@H](CCN1S(=O)(=O)c1cccc(F)c1)[C@H](CO)N2 | -22[25 µM]
C[C@@H]1CN([C@H](C)CO)C(=O)c2ccccc2-c2ccccc2CO[C@H]1CN(C)C(=O)Nc1ccc(-c2ccccc2)cc1 | 33[25 µM]
O=C(Nc1nc2c(s1)CCCC2)Oc1ccccc1 | -32
COc1ccc(S(=O)(=O)N(C)C[C@@H]2OCc3cn(nn3)CCCC(=O)N([C@H](C)CO)C[C@@H]2C)cc1 | 1[25 µM]
COc1ccc(C(=O)Nc2ccc(NC(C)=O)cc2)cc1S(=O)(=O)N1CCCC1 | -1
CCC(=O)N1[C@H](CO)[C@H](c2ccc(C3=CCCC3)cc2)[C@@H]1CN(C)C(C)=O | 4
CN(C)CC(=O)N[C@@H]1CC[C@H](CCNC(=O)C2CCC2)O[C@@H]1CO | 2[25 µM]
SMILES | BL2 CD40 inh
CC(C)NC(=O)N1[C@H](C#N)[C@@H](c2ccc(C#CC3CCCC3)cc2)[C@@H]1CO | -7
COc1ccc(C2CC2/C(C)=N/OC(=O)c2cccs2)cc1 (stereo unspecified) | -7
O=C([C@@H]1[C@@H](CO)[C@@H]2Cn3c(cccc3=O)[C@H]1N2C(=O)c1ccc(F)cc1)N1CCCCC1 | -6[25 µM]
CNC[C@@H]1Oc2ccc(N(C)C)cc2C(=O)N(C)C[C@@H]1C | -5
O=S(=O)(CC(CN1CCCC1)N1CCCC1)c1ccc2ccccc2c1 (stereo unspecified) | 52*
O=C(Cc1ccccc1)N1CC[C@@H]2[C@H]1c1cc(-c3cccc(F)c3)ccc1N[C@@H]2CO | 70*[25 µM]
CC(=O)c1cc(-c2ccccc2)n(CCC(=O)NC2CCCCCCC2)c1C | 2
COc1ccc([C@H]2C/C=C\C[C@H](c3cccc(Cl)c3)NC(=O)[C@@H](c3ccccc3)CC(=O)N2)c(OC)c1 | 8[25 µM]
C[C@@H]1CN([C@H](C)CO)C(=O)c2c(c3ccccc3n2C)-c2ccccc2CO[C@@H]1CN(C)Cc1cccc(C(F)(F)F)c1 | 37[25 µM]
COc1ccccc1C(=O)N1C[C@H]2[C@@H](c3ccccc31)[C@@H](CO)N2C(=O)C1CCCC1 | -2
CN(C)CC1CCC/C(=C\c2ccc(OC(=O)/C=C/c3ccccc3)cc2)C1=O (stereo unspecified) | 3
O=C(Nc1ccccc1F)N[C@@H]1C=C[C@@H](CC(=O)N2CCCCC2)O[C@@H]1CO | 3
O=C(CN1C(=O)NC(c2ccccc2)(c2ccccc2)C1=O)Nc1cccnc1Cl | 6
COc1ccccc1S(=O)(=O)N[C@H]1C=C[C@@H](CC(=O)N2CCOCC2)O[C@@H]1CO | -1[25 µM]
CCCCCCCn1c2c(c(=N)c3ccccc31)CCC2 | 84*
C[C@@H]1CN([C@@H](C)CO)C(=O)Cc2cc(NC(=O)Nc3ccc4c(c3)OCO4)ccc2O[C@H]1CN(C)C(=O)NC1CCCCC1 | 1
COc1cccc(-c2ccc(C3[C@H]4CNC[C@@H]3N4Cc3ccc4c(c3)OCO4)cc2)c1 (stereo partly specified) | -56[25 µM]
CC1(C)CC(NS(=O)(=O)c2cccc3ccccc23)CC(C)(C)N1 | 6
Cc1nc2cc(CO)ccc2n1C | 2
COc1cccc(C#Cc2ccc([C@@H]3[C@H](C#N)N(C(=O)C4CC4)[C@H]3CO)cc2)c1 | -18

Screens: PubChem, Broad Institute
